Measurements published in the supplement of paper PMC11417369.
± gives the standard deviation of the averaged measurements. Whole data set: some 25,000 sequences, median “ln(normalized median fluorescence intensity)” near 10, cut for the highest 2% near 12. The list comes from a sample in which the highest values are over-represented; it also holds similar and randomly drawn sequences.

test system: PfAP2-G AP2 domain (GST-tagged); assay: gcPBM binding intensity (ln(normalized median fluorescence intensity)); higher = stronger DNA binding
How it was run: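 For binding intensity, the highest Masliner-normalised natural-log median intensity across replicate spots of either probe orientation was taken. Protein bound to the array was stained with Alexa488 anti-GST antibody and scanned at 488 nm. The protein, GST-tagged P. falciparum DNA-binding domains from E. coli at about 25 μg on average, had been applied for 1 h to an Agilent 4 × 180k array of primer-extended double-stranded 36-bp intergenic genomic probes and negative controls.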

| Sequence | gcPBM binding intensity (ln) |
| --- | --- |
| ATTTTTGTACACTTCTTTTTTTTTTTTCTTTTATGT [CACACA_negctrl_site1323] | 11.4 ± 0.68 |
| TATATATATATATATTGTACTTTATTTTATATATTC [XGTACX_site5697] | 11.2 ± 0.71 |
| TCAAATGTGTAATCTTGTACACATTAAAAGAAAAAA [XGTACX_site8822] | 11.2 ± 0.83 |
| ATTTATATATAATATACACACATATAATCCACATAT [CACACA_site699] | 10.15 ± 0.035 |
| GAAAAAAGAAAAAAAAGTACATATATTTAATAAGAC [XGTACX_site6912] | 11.4 ± 0.86 |
| ATTTTTTTTGCTAAGTGTACACAAATGTTTATTAAT [XGTACX_site7440] | 11.7 ± 0.81 |
| AAACATGATTATTATAGTACAATTATAATTATTATA [XGTACX_site2590] | 10.8 ± 0.59 |
| TGATAACCAAAAAGGGGTACATACACAAAAAAATAC [XGTACX_site1254] | 11.7 ± 0.91 |
| ATATGACGTAGTGGTGTACACACATGGTACCTTTAT [CACACA_site8436] | 11.9 ± 1.1 |
| TCATATTCCAAGTGTACACATAAATCCCTAATAACA [CACACA_site5167] | 11.7 ± 0.94 |
| AGAAATTAATCGAGGTGTACGTACATCCAAATATAT [XGTACX_site7650] | 11.8 ± 1.2 |
| AAAACTATATTAATGTGTACACATCAAAATATTAAT [XGTACX_site6767] | 11.6 ± 0.84 |
| TTTTATTTACACAGTGGTACTATTAAAAATTAATGA [XGTACX_site6737] | 11 ± 0.7 |
| TATATTTTTATTGAACGTACAAAAAGTCGAAAACAG [XGTACX_site3967] | 11.4 ± 0.74 |
| CTTATACATAAATTTTGTACACACAAAAAAAAAAAA [XGTACX_site2665] | 11.2 ± 1.1 |
| CACAAACAAAAACACACACACACACCGACAAAAATG [CACACA_site5362] | 10.5 ± 0.38 |
| TATATTAAAAAAGAGGTGCATTCGTAAGAGGTTAAA [GTGCAC_site9720] | 10.05 ± 0.064 |
| TTTATTATTATATTATTTTAATTTTTCTTTAGTACA [GTGCAC_negctrl_site392] | 10.29 ± 0.099 |
| TTATTAAAACAAAATGTACACACATATAATTTAATG [CACACA_site8193] | 11.3 ± 0.73 |
| ATTAAATCATATGAATGTACGGATATATATATTTCC [XGTACX_site8650] | 10.7 ± 0.48 |
| ATAATTATATATATATGTACATATTATATATATATA [XGTACX_site4526] | 11.2 ± 0.77 |
| TATAAATATAAATACTGTACATTATATTATATAATA [XGTACX_site2480] | 11 ± 0.71 |

| Sequence | gcPBM binding intensity (ln) |
| --- | --- |
| CGCATGTATTTTGTGTGTACTAATTATAATCAACTT [XGTACX_site4709] | 11.4 ± 0.83 |
| ACATACATACCCCCACGTACGTACCGAAACACCACC [XGTACX_site1982] | 11.5 ± 0.74 |
| ATATATATATAGTACGCACACATAGTTGTACATTAA [CACACA_site2787] | 12 ± 1.3 |
| GAAAATTTTTGGTGTACACAAAAAAATCCAAAAAAA [CACACA_site5042] | 11.7 ± 0.87 |
| ACCATTTGTACTTACGCACACATAAAATATATATAT [CACACA_site1545] | 11.5 ± 1 |
| ATAAAATAATTAATGGGTACATAATTAAATAAAGAG [XGTACX_site3309] | 11.3 ± 0.66 |
| ATTATTAAAATGATATGTACGCACATAATATACATA [XGTACX_site3236] | 11.6 ± 0.94 |
| ATTTTTTTTTTTTATAGTGGATCCACATTTGCCATT [CACACA_negctrl_site1284] | 10.3 ± 0.36 |
| ATATAAATAAAAAAAAGTACATAATATATAAAAATA [XGTACX_site3065] | 11.5 ± 1 |
| GTATATATGTATATGTGTACATATATTTTATAATAT [XGTACX_site5703] | 11.3 ± 0.79 |
| ATTTTTTTATTTTTGTGTACTTATAAGAATATTAAT [XGTACX_site4850] | 11.7 ± 1.1 |
| AATTATAATAATAATAGTACATAAGTATATAAATAA [XGTACX_site2400] | 11 ± 0.62 |
| ATATAATATATATGGTGTACATTTTTTAGTGCTATT [XGTACX_site1662] | 11.4 ± 0.76 |
| TAATTGTACGCCAATACACACAGAATTAAAATGTAG [CACACA_site4234] | 11.6 ± 1.1 |
| AATAAAAAACTACAATATACAAAATTATTAAATCAA [GTGCAC_negctrl_site703] | 9.56 ± 0.35 |
| TATATTTTTATATTTTGTACATATAGTAAATATAAA [XGTACX_site4768] | 10.8 ± 0.51 |
| TTTTTTATGAGGTGGTGTACTTTTTTTTTTTTCTTT [XGTACX_site8550] | 11.7 ± 0.97 |
| GAATAAATAAGATACGTACACACATATACAAAATAT [CACACA_site3660] | 11.7 ± 1.1 |
| TATATTAATATGAAAAGTACACATTCTATATATATA [XGTACX_site929] | 11.4 ± 0.91 |
| TATAAAAAATTATGTTGTACGTAATATAAAATTTGT [XGTACX_site7122] | 11.4 ± 0.86 |
| TTTATTTTGTAGTGTACACATATATATATATATATA [CACACA_site5843] | 11.7 ± 0.96 |
| TTTTCTCTAAAAAGGTGTACAACTAATAATGCACTG [XGTACX_site6074] | 11.7 ± 0.83 |

| Sequence | gcPBM binding intensity (ln) |
| --- | --- |
| AAGGAGCCTATGAACACACACATGTACAGATATTAA [CACACA_site6107] | 11.1 ± 0.52 |
| TACATATAAAAGTACACACACACACCCATATATATA [CACACA_site941] | 11.6 ± 1.1 |
| AAAAAAAAAAAAAGTACACACATACAGATAAATATA [CACACA_site5067] | 11.6 ± 1 |
| ATATTAATATATGTGGCACACATGTGGAGTCCTATT [CACACA_site213] | 10.7 ± 0.43 |
| ACAAAATGTAGAAAATGTACAAAATTAACAAAAGAA [XGTACX_site5019] | 10.7 ± 0.3 |
| CATACATACATACATACATGCATACATACATACATA [TGCATGCA_site218] | 10.5 ± 0.47 |
| ATGTTATATATGTATTGTACGTATTTTGTATATTAT [XGTACX_site6607] | 11.6 ± 1.1 |
| TTTTGATCATCCAAAATATCTTCATCTGAACTACTA [CACACA_negctrl_site939] | 9.84 ± 0.042 |
| AAAAATGTATGTATGGTGCAGTATTCATATCATTTT [GTGCAC_site9458] | 10.03 ± 0.021 |
| AAAAATATATTATATGTACACACAAAATTAAGGGAT [CACACA_site8384] | 11.5 ± 0.83 |
| TATTTATAATAGTGTACACAATTATAAACTGAATAT [CACACA_site6041] | 11.7 ± 0.89 |
| TTTTGTTGTTGTTGTTGTACATAAATAATAAAATAT [XGTACX_site8681] | 11.3 ± 0.95 |
| TATATAAATAAATGTGTACACACATTAAAATCAAAC [CACACA_site8733] | 11.6 ± 1.1 |
| ACATATATATATATATATATATATATATTTATTTAT [CACACA_negctrl_site734] | 10.2 ± 0.39 |
| ATATTGTGTTATAAATGTACACAATTTCCTTTCATA [XGTACX_site7481] | 11.3 ± 0.79 |
| TGTTTTGTTTTTTGGGGTACATGTTTTGTATTATAT [XGTACX_site7997] | 11.6 ± 0.78 |
| TTTTATGAAAAATGGCTTATCTGTAAAGAAGTGGAG [CACACA_negctrl_site1586] | 10.3 ± 0.36 |
| TCATATAAATACACGTGTACATATATATATTACAGT [XGTACX_site1954] | 11.5 ± 0.81 |
| TTTTATTTTTTAGTAGTACACACTTTTTGTACCTTT [CACACA_site599] | 11.8 ± 1 |
| TATTATATTATGTGATGTACATATTTATATAGGCCC [XGTACX_site4746] | 11.2 ± 0.8 |
| TATATCTGTAAATGCACACATATGTGGATATACTTA [CACACA_site5013] | 10.1 |
| ATTTTTTTTAATTTGTACAAATTTTGTTCACAATTT [CACACA_negctrl_site1301] | 10.8 ± 0.4 |

| Sequence | gcPBM binding intensity (ln) |
| --- | --- |
| AGATAAAATATATACACACACATAAATACGTACAAA [CACACA_site1086] | 11.8 ± 1 |
| TTACCTCTTTGAAATATACACACTAAACATATCAAC [CACACA_site2455] | 10.1 ± 0.13 |
| TTTTTTATTTGACAAGCACACACTTAAATATATATA [CACACA_site3358] | 10.2 ± 0.33 |
| AATAAATTTAGACACACACACACATATAAATAAATA [CACACA_site6531] | 10.1 ± 0.13 |
| GGATGATTAAGGGGGACACACGTTTATATATTTATA [CACACA_site4342] | 11.7 ± 0.9 |
| TATAAAAATAAAAAAAGTACACATAAAAATATATAT [XGTACX_site5189] | 11.5 ± 0.78 |
| AAATAAAAAAGTAGTACACACTTCACGATATTTTTT [CACACA_site6015] | 11.6 ± 1 |
| ATTATACAAAATGGTAAGGAAAAGGAAATTTTTTTT [CACACA_negctrl_site1090] | 9.77 ± 0.014 |
| GTGAAATTATTTCCGTGTACACATAAATATATATTT [XGTACX_site3989] | 11.8 ± 0.99 |
| TTGTTAATATATATATGTACTTATTTATTTATTTAT [XGTACX_site2274] | 11.4 ± 0.93 |
| TATTTTTTTAAAATAGGTACACAATCAAACATTTAT [XGTACX_site8785] | 11.4 ± 0.97 |
| TCATTCATATGTTACACACACACACGCACATAAAAA [CACACA_site7514] | 10.5 ± 0.35 |
| ATATATATGGATGGACGTACGTATGTATGTAATTTC [XGTACX_site4135] | 11.3 ± 0.64 |
| TACAAATTAATATGTACACACAAATATAAATATGTA [CACACA_site7016] | 11.5 ± 0.98 |
| TAAGAAATAAATAGTACACACATAGACACCCACCCA [CACACA_site8429] | 11.7 ± 0.8 |
| ATTAAAAAAATATACGCACACAAAATGTAATAACAA [CACACA_site2439] | 10.4 ± 0.21 |
| AAAAAAAAAAAAAAAACACACATATATGTATATATA [CACACA_site3276] | 10 ± 0.27 |
| CCCCCCCACGGACACACACACATACATACCACATAT [CACACA_site5303] | 11.7 ± 0.75 |
| TAAAATTTGTACATAGTGCAATTTTTTTTTTTTTTT | 10.7 ± 0.52 |
| TTATAATAATATAATACATGCATATATATTTAAATA [TGCATGCA_site903] | 9.62 ± 0.12 |
| TAAAATATATTTTTCTGTACACAAAAATATATTAAA [XGTACX_site2813] | 11.5 ± 0.96 |
| TAAAATATTACGTGTACACATAAATAAAAATAAAAA [CACACA_site5066] | 11.8 ± 0.92 |
